Only some compounds are listed: those with a hit (about 4.6% of all), similar ones and a draw of the others.
TRHR PAM = allosterically enhances the human TRH receptor; P34981; TRHR cells, fluo-8 calcium fluorescence, EC20 TRH enhancement; enhancement, % at 2 µM; 360,000 compounds, 0.66% hits; AID 493056; in the data active = enhancement above about 30%; also: 0% is about no effect
Target sequence (P34981 whole entry, looked up): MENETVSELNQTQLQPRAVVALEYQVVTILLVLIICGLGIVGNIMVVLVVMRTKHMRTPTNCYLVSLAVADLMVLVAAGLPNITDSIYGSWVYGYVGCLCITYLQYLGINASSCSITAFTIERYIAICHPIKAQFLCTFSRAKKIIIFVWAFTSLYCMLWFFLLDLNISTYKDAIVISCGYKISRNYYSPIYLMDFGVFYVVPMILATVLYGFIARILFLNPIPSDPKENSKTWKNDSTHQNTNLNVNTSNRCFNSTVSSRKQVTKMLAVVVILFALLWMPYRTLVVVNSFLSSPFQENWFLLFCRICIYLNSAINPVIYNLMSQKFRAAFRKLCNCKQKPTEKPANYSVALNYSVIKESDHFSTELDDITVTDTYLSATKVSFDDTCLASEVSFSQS
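Enhancer read-out: after compound pinning and an initial kinetic agonist-mode read, an EC20 of TRH (10 nM final) was injected and fluo-8 calcium signal (Ex 480/Em 530) followed at 1 s/cycle for 100 cycles in TRHR-expressing cells.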
D1 ag = agonists of human D1 dopamine receptor; P21728; HEK293 T-REx D1 cells, calcium flux, agonist mode; activation, % at 2 µM; 360,000 compounds, 1% hits; AID 504660; also: 0% is about no effect
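Inducible HEK293 T-REx D1 cells, force-coupled to calcium signalling, were plated at 4000 cells/well with tetracycline and held overnight at 30 C. After no-wash calcium dye loading, compound-evoked calcium rise over 180 s flagged agonists.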
D1 PAM = potentiators of human D1 dopamine receptor | 360,000 compounds, 0.036% hits | P21728 | HEK293 TREx D1 cells, calcium flux, dopamine EC20 potentiation | potentiation, % at 10 µM; in the data active = potentiation above about 30%; also: 0% is about no effect
TRHR agonist = TRH receptor (human) agonism | P34981 | TRHR cells, calcium flux fluo-8, FDSS agonist mode | activation, % at 2 µM | 360,000 compounds, 0.18% hits | AID 493084; also: 0% is about no effect
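TRHR-expressing cells, plated overnight in medium with 10% serum, were loaded with fluo-8 calcium dye at room temperature. After a 10 s baseline, library compound was pin-added and calcium release was recorded kinetically (ex 480/em 530) as agonist response.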
D1 antagonist = antagonists of human D1 dopamine receptor. activity change, negative = inhibition, % at 10 µM. HEK293 TREx D1 cells, calcium flux, dopamine EC80; hits give low values. 360,000 compounds, 3.2% hits. AID 504652; in the data active = activity change below about -30%; also: % is scaled to controls: 0 for no effect and ±100 for the full control effect
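Using tetracycline-induced force-coupled D1 Hek293 cells and a calcium dye, signals were followed for 180 s after compound, then for 180 s after EC80 dopamine, to detect inhibitors.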
Numbers without * were called inactive. Rule as the data show it, unless noted: active = activation above about 30%; inactive = the rest.

COc1ccc2c(c1OC)C(=O)OC2CC(=O)O (configuration not stated) was read as TRHR PAM -1.3, D1 ag 0.9, D1 PAM -0.3, TRHR agonist 1.3 and D1 antagonist -30.1*.
For Cc1cccc(NC(=O)Cn2c(=O)n(CCCCCC(=O)NCc3ccc4c(c3)OCO4)c(=O)c3sccc32)c1 the results were TRHR PAM -1.3, D1 ag 23.0, D1 PAM 3.5, TRHR agonist -0.3 and D1 antagonist 0.3.
For COC(=O)COc1cccc(/C=N/NC(=O)CCSc2ccccc2)c1 the results were TRHR PAM -0.8, D1 ag 5.1, D1 PAM -3.9, TRHR agonist -0.1 and D1 antagonist -33.5*.
`COC(=O)CCC(=O)c1ccc(OC)c(Cl)c1` gave TRHR PAM 2.7, D1 ag 3.1, D1 PAM -6.3, TRHR agonist -0.2 and D1 antagonist -34.4*.
CC(C)CCNC(=O)COC(=O)c1cc(Br)c(Br)s1 was read as TRHR PAM 8.1, D1 ag 1.5, D1 PAM -6.5, TRHR agonist -1.1 and D1 antagonist -20.1.
For Cn1c(=O)c(=O)n(C)c2cc(N3CCCC3)c(NC(=O)c3ccc(C(C)(C)C)cc3)cc21 the results were TRHR PAM 1.5, D1 ag 1.9, D1 PAM -2.2, TRHR agonist 0.0 and D1 antagonist 10.3.
Screening CSc1ccc(N2CCN(CCCNC(=O)Nc3ccccc3F)CC2)cc1 returned TRHR PAM -7.1, D1 ag 75.1*, D1 PAM -24.4, TRHR agonist 0.1 and D1 antagonist -4.3.
For COC(=O)C1=NN(C(=O)c2ccccc2)C(C)(O)C1 (configuration not stated) the results were TRHR PAM 2.5, D1 ag 2.6, D1 PAM 0.6, TRHR agonist -1.1 and D1 antagonist 2.4.
For N#C/C(=C/c1ccc(-c2ccccc2[N+](=O)[O-])o1)C(N)=O the results were TRHR PAM -2.4, D1 ag -0.5, D1 PAM -10.6, TRHR agonist 0.7 and D1 antagonist -41.0*.
For COc1ccccc1CNC(=O)c1cnn(-c2ccc(F)cc2F)c1C1CCN(C(=O)OC(C)(C)C)CC1 the results were TRHR PAM -5.6, D1 ag 0.1, D1 PAM -8.2, TRHR agonist -1.0 and D1 antagonist -59.2*.
Cc1ccc(S(=O)(=O)n2nc(-c3ccccc3)nc2NCc2ccccc2Cl)cc1 was read as TRHR PAM 6.7, D1 ag 7.3, D1 PAM -1.8, TRHR agonist 1.6 and D1 antagonist -4.7.
For COc1ccc(/C=C/C(=O)Nc2ccc3nc(N4CCC(C)CC4)cc(C)c3c2)cc1OC the results were TRHR PAM 4.0, D1 ag 3.2, D1 PAM -0.5, TRHR agonist -0.6 and D1 antagonist -7.8.
For Cc1cc(C(F)F)n2ncc(C(=O)NCc3ccccc3F)c2n1 the results were TRHR PAM -5.4, D1 ag 1.7, D1 PAM -4.5, TRHR agonist -0.3 and D1 antagonist -31.9*.
For NNC(=O)c1cc(O)c(O)c(O)c1 the results were TRHR PAM -5.0, D1 ag -0.8, D1 PAM -10.7, TRHR agonist 0.5 and D1 antagonist -35.5*.
For O=C(CCCCCn1c(=S)[nH]c2ccc(N3CCOCC3)cc2c1=O)NC1CCN(Cc2ccccc2)CC1 the results were TRHR PAM 2.8, D1 ag 0.5, D1 PAM -8.2, TRHR agonist -1.1 and D1 antagonist -31.8*.
For COc1ccc(C(CNC(=O)c2ccc(C)c(S(=O)(=O)Nc3ccccc3OC)c2)N2CCCC2)cc1 (configuration not stated) the results were TRHR PAM -4.6, D1 ag 14.3, D1 PAM -0.7, TRHR agonist 0.4 and D1 antagonist -38.4*.
Screening CC(C)(C)OC(=O)N1CCC(c2c(C(=O)N3CCN(c4ccccn4)CC3)cnn2-c2ccc(F)cc2)CC1 returned TRHR PAM -10.1, D1 ag -0.3, D1 PAM 2.7, TRHR agonist 4.4 and D1 antagonist -4.2.
`CC(C)c1ccc(-c2noc(SCC(=O)N3CCN(c4ccccc4F)CC3)n2)cc1` gave TRHR PAM -0.5, D1 ag 5.7, D1 PAM -3.5, TRHR agonist 0.1 and D1 antagonist 4.7.
`Cc1cc2c(s1)c1cnn(Cc3c(F)c(F)cc(F)c3F)c(=O)c1n2C` gave TRHR PAM 0.8, D1 ag 2.7, D1 PAM 7.8, TRHR agonist 0.1 and D1 antagonist 6.5.
For CCOc1ccc(NC(=O)Cn2c(=O)n(Cc3ccc(C(=O)NCc4ccc(C)cc4)cc3)c(=O)c3ccccc32)cc1 the results were TRHR PAM -2.7, D1 ag 1.9, D1 PAM -0.1, TRHR agonist 1.2 and D1 antagonist 4.3.
For CCN(CC)C(=O)Cn1c(=O)n(-c2ccc(Cl)cc2)c(=O)c2c3c(sc21)CCCCC3 the results were TRHR PAM -0.8, D1 ag 0.2, D1 PAM 0.4, TRHR agonist -0.4 and D1 antagonist 5.7.
Screening CCN(CC)S(=O)(=O)c1ccc2[nH]cc(C(=O)NCCC3=CCCCC3)c(=O)c2c1 returned TRHR PAM 3.8, D1 ag 4.3, D1 PAM -10.1, TRHR agonist -0.6 and D1 antagonist -34.5*.
For CCOc1ccc(S(=O)(=O)NCCC(=O)NCC(c2ccc(F)cc2)N2CCOCC2)cc1 (configuration not stated) the results were TRHR PAM 1.6, D1 ag 0.8, D1 PAM -17.1, TRHR agonist -0.1 and D1 antagonist -77.8*.
COc1ccc(-c2c(C)c3ccc(O)c(CN4CCC(C)CC4)c3oc2=O)cc1OC was read as TRHR PAM 4.8, D1 ag 1.6, D1 PAM 0.1, TRHR agonist 0.0 and D1 antagonist -1.7.
For COc1cc(Nc2nc(SCc3cccc(Cl)c3)nc3ccccc23)cc(OC)c1 the results were TRHR PAM 4.7, D1 ag 6.0, D1 PAM -0.7, TRHR agonist 0.5 and D1 antagonist 14.5.
Screening COc1ccc(NC(=O)c2ccco2)cc1NC(=O)c1ccc(OC(C)C)cc1 returned TRHR PAM 42.9*, D1 ag 2.8, D1 PAM -7.0, TRHR agonist -0.8 and D1 antagonist -10.5.
For Cc1cccc(C(=O)N2CCc3cc(-c4csc(NC(=O)CN5CCCC5)n4)ccc32)c1 the results were TRHR PAM 1.9, D1 ag 6.9, D1 PAM 6.8, TRHR agonist -0.1 and D1 antagonist -31.4*.
`Cn1c(=O)n(C)c2cc(NC(=O)COc3ccc(F)cc3F)ccc21` gave TRHR PAM 1.3, D1 ag 1.4, D1 PAM -6.0, TRHR agonist -0.1 and D1 antagonist -14.3.

Screening results from PubChem BioAssay.
